Screening data from PubChem.
An excerpt weighted towards active compounds, which were near 0.92% of everything screened.
CIT2-GFP yeast: modulators of TOR pathway CIT2-GFP in S. cerevisiae; S. cerevisiae CIT2-GFP strain, flow cytometry, 3 h; 100 means same as DMSO wells; GFP response vs DMSO, % at 10 µM; 320,000 tested, 0.065% active;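 active means GFP response relative to DMSO above a set limit, near the screen mean plus 3 SD, cut at about 150% in these data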;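 further: ratio of well median GFP fluorescence to mean of DMSO wells on the plate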
MEP2-GFP yeast: yeast TOR pathway MEP2-GFP modulation | S. cerevisiae MEP2-GFP strain, flow cytometry GFP, 3 h; 100% = DMSO control level | GFP response vs DMSO, % at 10 µM | 330,000 tested, 0.51% active | AID 2016;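 active means GFP response versus DMSO above a set limit, roughly screen mean plus 3 SD, cut at about 180% in these data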;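 further: median GFP fluorescence of the barcode-gated MEP2-GFP cells per well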
AGP1 TOR yeast: alters AGP1-GFP fluorescence in TOR pathway yeast screen. 320,000 tested, 0.02% active. S. cerevisiae AGP1-GFP multiplex flow cytometry, 3 h; GFP as percent of DMSO wells. AID 2066. GFP response vs DMSO, % at 10 µM;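 active means GFP response relative to DMSO above a set limit, near screen average plus 3 SD, cut at about 150% in these data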;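 further: median GFP channel fluorescence of the gated AGP1 strain per well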
LAP4 TOR yeast: alters LAP4-GFP fluorescence in TOR pathway yeast screen; S. cerevisiae LAP4-GFP multiplex, flow cytometry GFP, 3 h; median GFP as percent of DMSO wells; 320,000 tested, 0.34% active; GFP response vs DMSO, % at 10 µM;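 active means GFP response vs DMSO above a set limit, about the screen mean plus 3 SD, cut at about 150% in these data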
RPL19A-GFP yeast: alters RPL19A-GFP fluorescence in TOR pathway yeast screen; percent response vs DMSO, % at 10 µM; 330,000 tested, 0.3% active; AID 2025; S. cerevisiae RPL19A-GFP strain, flow cytometry, 3 h; active compounds read low;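 active means percent response vs DMSO below 50%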;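 further: median channel GFP fluorescence of the barcoded RPL19A-GFP strain; ratio of sample median GFP to plate DMSO average so 100% = DMSO; lower means less RPL19A-GFP as with rapamycin TOR inhibition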
LAP4-GFP pick2: second confirmation of modulators of TOR reporter LAP4-GFP in yeast; shares compounds with LAP4 TOR yeast; GFP response vs DMSO, % at 10 µM; AID 2621; S. cerevisiae LAP4-GFP strain, flow cytometry GFP, 3 h; 590 tested, 20% active;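 active means GFP signal as percent of the solvent control above about 150%, meaning raised reporter expression, limit read from the data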;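 further: ratio of well median GFP fluorescence to plate DMSO mean so 100% = DMSO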
MEP2-GFP pick2: yeast MEP2-GFP modulation, second cherry pick; shares compounds with LAP4 TOR yeast; S. cerevisiae MEP2-GFP strain, flow cytometry GFP, 3 h; GFP response vs DMSO, % at 10 µM; 590 tested, 10% active; AID 2622;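 active means GFP signal above 150% of the solvent control wells, that is a rise of more than half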;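 further: median channel GFP fluorescence of all gated yeast cells per well; ratio of median GFP to plate DMSO average so 100% = DMSO level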
RPL19A-GFP pick2: reconfirmed modulator of RPL19A-GFP TOR reporter in yeast. S. cerevisiae RPL19A-GFP strain, flow cytometry GFP, 3 h; active compounds read low; 100% means same as DMSO wells. 590 tested, 3% active. GFP response vs DMSO, % at 10 µM. AID 2623. shares compounds with LAP4 TOR yeast;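 active means under 65% GFP response relative to DMSO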;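 further: median GFP channel fluorescence per well over the all cells gate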
CIT2 GFP CP2: yeast CIT2-GFP TOR reporter modulation, second cherry pick; S. cerevisiae CIT2-GFP strain, flow cytometry GFP, 3 h; DMSO control wells read 100%; AID 2624; GFP response vs DMSO, % at 10 µM; 590 tested, 8% active; shares compounds with LAP4 TOR yeast;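 active means GFP response vs DMSO above about 150%, limit read from the data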;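 further: median green fluorescence per well over all gated yeast cells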
AGP1 GFP CP2: second confirmation of modulators of TOR reporter AGP1-GFP in yeast. shares compounds with LAP4 TOR yeast. 590 tested, under 10 active. percent response vs DMSO, % at 10 µM. S. cerevisiae AGP1-GFP strain, flow cytometry GFP, 3 h;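 active means over 150 percent of DMSO response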;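 further: median GFP channel fluorescence over all cells without mother daughter split; sample median GFP divided by mean DMSO control so 100% equals DMSO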
s288c autofluor: yeast s288c autofluorescence artifact, counter-screen; shares compounds with LAP4 TOR yeast; S. cerevisiae s288c, 520 nm autofluorescence, flow cytometry, 3 h; active compounds read high; zero means same as solvent-only cells; fluorescence change (kMESF span) at 33 µM; 610 tested, under 10 active;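 active means fluorescence span over the dose series, or activity score, above about 33, limit read from the data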
s288c autofl DR: counter-screen for autofluorescence of TOR hits in yeast s288c | shares compounds with LAP4 TOR yeast | S. cerevisiae s288c parental, compound autofluorescence, flow cytometry, 3 h | 110 tested, under 10 active | fluorescence change (span) at 33 µM;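 active means fluorescence change span, or the activity score built from it, above 25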
TORC1 bypass: compounds blocking wildtype yeast growth but not TORC1 bypass cells; shares compounds with LAP4 TOR yeast; S. cerevisiae BY4741 spot growth rating, 48-72 h; active compounds read low; growth rating (0-3) at 30 µM; 120 tested, under 10 active;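 active means growth rating at most 1 for wild type yeast while the TORC1 bypass strain still grows fully, rated 3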
The depositor's hits bear a star; x = no result shown.

SMILES	CIT2-GFP yeast	MEP2-GFP yeast	AGP1 TOR yeast	LAP4 TOR yeast	RPL19A-GFP yeast	LAP4-GFP pick2	MEP2-GFP pick2	RPL19A-GFP pick2	CIT2 GFP CP2	AGP1 GFP CP2	s288c autofluor	others
CCOC(=O)CC(=O)Nc1ccc(C)cc1	103	103	96	93	100	99	102	99	100	100	x
O=C(OCC(=O)N1CCN(C(=O)c2ccco2)CC1)c1cc(-c2ccco2)nc2ccccc12	128	103	97	123	87	x	x	x	x	x	x
CC(=O)N1Cc2ccccc2CC1C(=O)NCc1ccccc1F (stereo not given)	97	99	103	97	103	x	x	x	x	x	x
COc1cccc(C2Nc3ccccc3NC3=C2C(=O)CC(C)(C)C3)c1OC (stereo not given)	111	100	98	73	94	x	x	x	x	x	x
COc1cc(/C=C2\C(=O)N(CCC#N)N=C2C)c(Br)cc1OC(C)C	89	92	87	192*	105	x	x	x	x	x	-0.41
CSc1ccccc1NC(=O)CN1CCN(S(=O)(=O)c2ccccc2[N+](=O)[O-])CC1	90	96	94	94	92	x	x	x	x	x	x
COc1ccc(Cl)cc1N(CC(=O)N1CCCC1)S(C)(=O)=O	103	108	100	98	104	x	x	x	x	x	x
CC(C)C[C@@]12C(=O)N(c3cccc(F)c3)C(=O)N1[C@H](c1ccc(F)cc1)[C@@H]1C(=O)N(C3CCCCC3)C(=O)[C@@H]12	67	95	80	127	95	x	x	x	x	x	x
O=C(Cn1cccc1C(=O)c1ccccc1)NCCCc1ccccc1	91	88	93	95	89	x	x	x	x	x	x
COc1ccc(OC)c(S(=O)(=O)ON2C(=O)c3ccccc3C2=O)c1	80	87	78	182*	101	x	x	x	x	x	18
CC(C)Oc1ccc(C(=O)/C=C2/C(=O)Nc3ccccc32)cc1	87	90	102	161*	89	x	x	x	x	x	0.61
Cc1cc2ccccn2c1C(=O)c1cccc([N+](=O)[O-])c1	103	111	111	106	104	x	x	x	x	x	x
Cc1ccc2[nH]cc(C(=O)CN3CCN(c4ccccn4)CC3)c2c1	101	174	23	88	62	106	105	96	107	98	x
Cc1ccc(CCCNC(=O)C2CCC(=O)N(Cc3cccc(F)c3)C2)cc1 (stereo not given)	106	104	105	93	103	x	x	x	x	x	x
Cc1ccnc(N2C(=O)c3cccc4c([N+](=O)[O-])ccc(c34)C2=O)c1	181*	312*	75	232*	111	x	x	x	x	x	6.2
CCOc1ccccc1NC(=S)N1CCC(NC(=O)c2ccco2)CC1	95	91	105	100	100	x	x	x	x	x	x
